# ERG-DNA inh – inhibitors of human ERG Ets domain-DNA interaction. fluorescence polarization, His-ERG Ets domain / labelled DNA. Potency, µM (doses to about 76.9 µM), without a hit: at the top dose FP activity, negative = inhibition, hits mostly inhibitors. 370,000 compounds, 0.028% hits; active = well fitted inhibition curve with a large enough effect in the polarisation, with a control signal flat; inconclusive = small, poorly fitted or top-dose-only effect, or effect the other way, or a change in a side signal; inactive = no such curve, though single readings can be large or run the other way; the % refers to the polarisation;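 note: polarization taken with two DNA probes labelled with fluorescein and Texas red; potency is the fitted concentration of half-maximal effect; % of control where 0% means no effect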
# Target sequence (P11308 whole entry, looked up, the tested form may be a part): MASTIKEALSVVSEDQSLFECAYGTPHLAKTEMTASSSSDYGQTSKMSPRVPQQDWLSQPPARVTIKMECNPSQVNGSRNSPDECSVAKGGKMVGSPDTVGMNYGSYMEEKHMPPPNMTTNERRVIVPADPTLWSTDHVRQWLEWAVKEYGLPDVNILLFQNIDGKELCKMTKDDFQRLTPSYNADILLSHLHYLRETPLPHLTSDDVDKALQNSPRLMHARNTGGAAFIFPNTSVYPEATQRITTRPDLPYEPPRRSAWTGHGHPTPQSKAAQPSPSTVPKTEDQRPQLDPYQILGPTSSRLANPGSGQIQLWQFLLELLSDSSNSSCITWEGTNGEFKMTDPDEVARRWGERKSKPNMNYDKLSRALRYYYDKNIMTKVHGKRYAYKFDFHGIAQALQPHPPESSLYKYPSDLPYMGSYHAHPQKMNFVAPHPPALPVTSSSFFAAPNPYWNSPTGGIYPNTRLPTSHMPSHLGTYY
#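 His-tagged ERG Ets domain (1 uM in the protein solution; 300mM KCl, 50mM Tris-HCl, 1mM EDTA, 1mM DTT, pH 7.5) received compound, then a probe mix of 5 nM fluorescein-DNA and 100nM Texas-615-DNA. Fluorescence polarization was read for both dyes.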
# LDHA inh – inhibitors of human lactate dehydrogenase A. P00338. purified LDHA, NADH/diaphorase-resazurin fluorescence; active compounds read low. activity change, % (values are at about 110 or 230 µM). 480,000 compounds, 0.15% hits; in the data active = activity change below about -30%; inconclusive = mostly about -25% to -30%;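 note: plate controls were DMSO wells for no effect and wells without enzyme for full effect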
#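 Human LDH5 (2 nM) was incubated with 0.06 mM NADH and 0.2 mM pyruvate for 5 min at room temperature in Tris pH 7.4. Remaining NADH was coupled through diaphorase/resazurin, and resorufin fluorescence was read at 0 and 20 min.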
# Nrf2 ARE act – activators of Nrf2 (ARE) signaling. AREc32 ARE-luciferase reporter (MCF7-derived line), luminescence, 24 h. 410,000 compounds, 0.31% hits. Potency, µM (series often up to 46.1 µM), without a hit: at the highest dose activation, hits mostly activators; note: potency is the fitted concentration of half-maximal effect; % of control where 0% means no effect; nearly all actives have a fitted effect of over 65% in size
#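 Luminescent ARE reporter assay in AREc32_Fluc cells: overnight plating at 37 deg C, 24 hr compound incubation, Steady-Glo added, 30 min RT before reading.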
# 12-LOX inh – inhibitors of human 12S-lipoxygenase ALOX12. P18054. purified 12hLO, xylenol orange hydroperoxide absorbance. Potency, µM (series often up to 108 µM), for the others: top-dose activity change, negative = inhibition, most hits filed as inhibitors. 580,000 compounds, 1.1% hits; note: potency is the fitted concentration of half-maximal effect; % is set by controls: 0 for no effect and ±100 for the full control effect
#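 Hydroperoxide product was detected by ferrous iron/xylenol orange as the 573 to 405 nm absorbance ratio. Arachidonic acid at 40 uM (final) was turned over for 30 min at room temperature by 150 nM human 12hLO, pH 7.0 Hepes buffer, after 15 min compound preincubation.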
# Nrf2 block – Nrf2 pathway inhibition. A549 ARE-Fluc reporter, luciferase luminescence, 18-24 h. Potency, µM (highest dose often 46 µM), for the others: at the highest dose activity change, negative = inhibition, usual class: inhibitors. 360,000 compounds, 2.1% hits. AID 504444; note: potency is the fitted concentration of half-maximal effect; % is set by controls: 0 for no effect and ±100 for the full control effect; nearly all actives have a fitted effect of over 60% in size
#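 A549 ARE_Fluc cells, 5000/well, 5% FBS OPTI-MEM; compounds in dose-response, 18-24 h at 37 °C/5% CO2; CellTiter-Fluor viability read (Ex 405/Em 525), then BugLite luciferase luminescence = Nrf2 activity.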
# A549 viability – counter-screen for Nrf2 inhibitors: cytotoxicity in A549 cells | 390,000 compounds, 0.16% hits | A549 ARE-Fluc cells, CellTiter-Fluor viability, 18-24 h | Potency, µM (top dose mostly 46 µM), for inactives: top-dose activity change, negative = cytotoxicity, usual class: inhibitors; note: potency is the fitted concentration of half-maximal effect; % is set by controls: 0 for no effect and ±100 for the full control effect
#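 A549 ARE-Fluc cells in 5% FBS OPTI-MEM, 5000 cells/well, rested 2 h then exposed to compounds in concentration-response for 18-24 h at 37 °C. Viability by CellTiter-Fluor fluorescence (Ex 405/Em 525) after 30 min; luciferase luminescence (BugLite, 15 min, RT) read afterwards.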
# An asterisk follows results filed as active; ? = inconclusive; / = no result shown; [ ] = another dose, or the depositor's remark. A selection: hits, their analogues and other compounds. The true share with any hit is near 2.7%. Unless noted, calls come from the whole dose curve; as a rule, active = well fitted curve in the direction sought with a large enough effect; inconclusive = small, poorly fitted or top-dose-only effect, or another doubt; inactive = no such curve, though single readings can be large; an effect the other way counts as inactive or inconclusive.
SMILES,ERG-DNA inh,LDHA inh,Nrf2 ARE act,12-LOX inh,Nrf2 block,A549 viability
CC(C)c1ccc(O)c(=O)cc1,/,/,/,22µM*,/,/
CC(C)C[C@H]1CNC(=S)N1C[C@H]1CCCN1C[C@H](Cc1ccc(O)cc1)N1C[C@H](Cc2ccc(O)cc2)N(CCc2ccccc2)C1=S,/,-14,-1%,45µM*,/,/
CCN(CC)S(=O)(=O)c1ccc(C)c(NC(=O)CNc2cccc(S(=O)(=O)N3CCCC3)c2)c1,0%,-1,0%,-19%,?,-17%
CN1CCN(C(=O)c2cn(C)c3ccccc23)C(c2ccccc2)C1 (configuration not stated),/,-15,/,37%,/,/
CCn1c(SCC(=O)Nc2cc(C)c(Cl)cc2OC)nnc1-c1ccccc1,/,7,/,1%,/,/
CC(C)n1nc(C(=O)N2CCSCC2)c2ccccc2c1=O,/,-3,/,39%,/,/
O=C1C(=O)N(CCCO)C(c2ccc(Br)cc2)/C1=C(\O)c1ccc(Br)cc1 (configuration not stated),-6%,3,0%,35µM*,1%,-8%
CC1CCCN(S(=O)(=O)c2cc3ccccc3oc2=O)C1 (configuration not stated),/,0,/,-1%,/,/
NC(N)=NC(N)=NCc1ccncc1,/,0,/,?,/,/
Cc1c(C)n(CCCN(C)C)c2ncn3nc(-c4cccs4)nc3c12,/,4,/,-1%,/,/
COc1ccc2cc(CN(CC3COCCO3)S(=O)(=O)c3ccccc3)c(=O)[nH]c2c1 (configuration not stated),5%,-4,0%,-27%,-4%,-6%
COc1ccc2c(c1)S/C(=C\C(=O)c1ccncc1)N2C,4%,0,4%,45µM*,20%,?
Cc1ccc(-c2nc(CS(=O)(=O)CC(=O)N3CC(C)CC(C)C3)c(C)o2)cc1 (configuration not stated),-6%,-1,0%,0%[57.4 µM],21µM*,-9%
COc1ccc(C(=O)N2CCN(Cc3ccc4c(c3)OCO4)CC2)cc1OC,-6%,-14,1%,?,16µM*,-7%
O=C(NC[C@H]1O[C@H](Cc2cc(COc3ccccc3)on2)CC[C@@H]1O)Nc1cccc(F)c1,/,/,/,11%,/,/
CCCc1csc(N)c1C(=O)OCC,/,7,/,7.9µM*,/,/
COc1ccc(NC(=S)N=Nc2c(O)[nH]c3ccccc23)cc1,8%,-1,18%,?,9.2µM*,?
CC(NC(=O)c1ccc(-c2ccco2)cc1)c1ccccc1 (configuration not stated),/,1,/,13µM*,/,/
Cc1ccc(SCc2nc(-c3ccc(C(=O)NCc4ccccc4Cl)cc3)oc2C)cc1,3%,-11,-1%,?,15µM*,3%
Nc1[nH]c(=S)[nH]c(=O)c1-c1ccccc1,-8%,3,-1%,7.1µM*,19%,-9%
O=C(COC(=O)c1c[nH]c2ccccc12)NC(=O)NC1CCCC1,/,0,/,-2%,/,/
CC1CCCN(S(=O)(=O)c2ccc(C(=O)Nc3nnc(-c4ccccc4Cl)o3)cc2)C1 (configuration not stated),-2%,-1,1%,-10%,?,-4%
CN1CCN(C(=O)C2CCC(CNS(=O)(=O)c3cccc4cccnc34)CC2)CC1 (configuration not stated),-2%,-3,-1%,0%,10%,-5%
Cc1ccc(NS(=O)(=O)c2ccc(C(=O)NCCN3CCOCC3)cc2)cc1,16%,-3,0%,-10%,9.2µM*,-2%
O=[N+]([O-])c1ccc(NNS(=O)(=O)c2ccccc2)c([N+](=O)[O-])c1,/,0,/,-74%,/,/
SMILES,ERG-DNA inh,LDHA inh,Nrf2 ARE act,12-LOX inh,Nrf2 block,A549 viability
COc1ccc(CN2CCN(CC=C(C)C)CC2)cc1,/,-19,/,8%,/,/
CCc1ccccc1N/N=C(/c1ccccc1)c1ccc(Br)cc1,/,15,/,7.9µM*,/,/
Nc1nn(Cc2ccc(Cl)cc2Cl)cc1Cl,/,1,/,-22%,/,/
Cc1ccsc1C(=O)N1CCC2(CC1)NC(=O)N(c1cccc(Cl)c1)N2,/,/,/,1.3µM*,/,/
C=CCC[C@@H](Cc1ccc(F)cc1)C(=O)OC[C@@H](Cc1c[nH]c2ccccc12)NC(=O)[C@H](CC=C)CC(=O)N(CCO)Cc1ccccc1,-1%,4,-5%,?,23µM*,?
CCN1CCN(c2nc3ccccc3nc2C(C#N)S(=O)(=O)c2ccc(Cl)cc2)CC1 (configuration not stated),/,-2,/,45µM*,/,/
Cc1ccc(B(O)O)c2cccnc12,/,4,/,28%,/,/
O=C1/C(=C\c2cccc([N+](=O)[O-])c2O)SC(=S)N1Cc1ccccc1,123%,4,-1%,?,16µM*,?
COC1=C/C(=C/c2c(N)n3nc(-c4ccc(C)cc4)sc3nc2=O)C=CC1=O,15%,-30*,3%,?,?,-16%
O=C(CN1C(=O)c2ccccc2S1(=O)=O)c1ccc(F)cc1,9%,14,-3%,?,13µM*,1%
O=C(Nc1nc2cc3c(cc2s1)OCCO3)c1ccc([N+](=O)[O-])o1,-8%,-3,7.1µM*,2%,19%,-4%
Cc1ccccc1Cn1c(NC2CCCCC2)nc2c1c(=O)[nH]c(=O)n2C,/,5,/,?,/,/
COc1cc(/C=C2\Oc3cc(OS(C)(=O)=O)cc(C)c3C2=O)cc(OC)c1OC,/,11,/,-19%,/,/
Cc1ccc(S(=O)(=O)n2ccn(C(=O)CC3CCCCC3)c2=O)cc1,/,0,/,-9%,/,/
COc1ccc(NC(=O)COc2ccccc2F)cc1S(=O)(=O)N1CCCCC1,15%,-2,3%,?,?,-8%
CC(=O)N1CCc2cc(S(=O)(=O)N3c4ccccc4CC3C)ccc21 (configuration not stated),/,-12,0%,-6%,15µM*,-12%
O=C1CC(c2ccc3c(c2)OCO3)c2ncn(-c3cccc(C(F)(F)F)c3)c2N1 (configuration not stated),/,40,/,?,/,/
N#Cc1c(SCc2c(Cl)cccc2Cl)nc(N)[nH]c1=S,?,0,-1%,32µM*,0%,1%
COc1cc(-c2nc(-c3ccccc3)c(-c3ccc(Br)cc3)[nH]2)cc(OC)c1O,-7%,15,-1%,20µM*,-17%,-14%

# Screens deposited in PubChem BioAssay by National Center for Advancing Translational Sciences (NCATS).
